Among the data in PubChem BioAssay AID1851 (National Center for Advancing Translational Sciences (NCATS), 2009) are AC50 and activity, negative = inhibition values, retold here.

The whole screen tested about 16,000 compounds, of which about 5,800 (36%) were called active. Roughly 23% stayed inconclusive and do not appear here. Calls come from the whole dose curve; as a rule, active = well fitted curve in the direction sought with a large enough effect; inconclusive = small, poorly fitted or top-dose-only effect, or effect the other way; inactive = no such curve, though single readings can be large or run the other way. This is one part of the list.
% is set by controls: 0 for no effect and ±100 for the full control effect.

Sequence of Cytochrome P450 2C19 (Homo sapiens) (P33261 whole entry, looked up): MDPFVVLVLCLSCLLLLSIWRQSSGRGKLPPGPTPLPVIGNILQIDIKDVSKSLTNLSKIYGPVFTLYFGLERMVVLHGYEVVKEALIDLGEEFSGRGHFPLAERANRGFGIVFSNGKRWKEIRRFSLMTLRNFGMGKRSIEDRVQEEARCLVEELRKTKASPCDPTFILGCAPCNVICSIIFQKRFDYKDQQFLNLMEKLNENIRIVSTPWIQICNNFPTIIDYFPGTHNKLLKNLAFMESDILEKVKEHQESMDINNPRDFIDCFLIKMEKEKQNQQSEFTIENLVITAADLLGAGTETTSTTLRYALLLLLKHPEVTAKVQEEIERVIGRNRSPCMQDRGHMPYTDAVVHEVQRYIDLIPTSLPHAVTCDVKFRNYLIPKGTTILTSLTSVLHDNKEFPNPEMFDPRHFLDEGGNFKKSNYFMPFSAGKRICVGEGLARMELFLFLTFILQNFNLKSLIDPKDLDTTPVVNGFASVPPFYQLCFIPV

This assay has as its target Cytochrome P450 2C19 (Homo sapiens) (UniProt P33261). The experiment in a line: Cytochrome panel assay with activity outcomes. The conditions noted are these: recombinant CYP, pro-luciferin dealkylation, luminescence, p450-cyp2c19; series mostly up to 57.1 µM.
In the case of `CC(=O)Nc1ccc(NC(=O)C/C(C)=N/NC(=O)C(=O)N2CCCC2)cc1`, the AC50 entry is “inactive”. Still for that read-out and setting: for `COc1c(C)c2c(c(O)c1C/C=C(\C)CCC(=O)O)C(=O)OC2` the value was “inactive”; for `COCCNc1cc(-c2ccccc2C)ncn1`, 15.8 µM (active); for `CCOC(=O)c1c(NC(=S)NC(=O)c2cnn(CC)c2)sc2c1CCC(C)C2` (stereo not given), “inactive”. The same measure, in the same setting: to `O=[N+]([O-])c1ccc(N2CCOCC2)nc1` belongs “inactive”; to `O=C1CCCc2ccccc2N1Cc1ccccc1Cl`, 1 µM (active); to `CN(C)Cc1ccccc1-c1nc(NCc2cccs2)c2ccccc2n1`, “inactive”. As to `CC(=O)C[C@H](O)[C@@H](NC(=O)OC(C)(C)C)C(C)C`, the activity, negative = inhibition is -9.61% [at 11.4 µM] (inactive). For the compound `CCNc1ncc2nc(CCc3ccccc3)c(=O)n(C)c2n1`, the AC50 was 2.51 µM (active). On the same count and under the same terms, to `C[C@@H]1c2ccccc2CN1CC1=NCCN1` belongs “inactive”.

Consider `O=S1(=O)OC(c2ccc(O)cc2)(c2ccc(O)cc2)c2ccccc21`, for which the activity, negative = inhibition is 28.4% [at 11.4 µM] (inactive).

For the compound `Cc1c(NC(=O)NC(C)N2C(=O)C3C4C=CC(C4)C3C2=O)c(=O)n(-c2ccccc2)n1C` (stereo not given), the AC50 result was “inactive”.

`FC(F)(F)c1cccc(N2CCN(CC3CC4C=CC3C4)CC2)c1` (stereo not given): the AC50 was 8.91 µM (active). On the same count and under the same terms, to `CCC(=S)/C=C1\Sc2ccccc2N1CCCS(=O)(=O)O` belongs “inactive”; to `Cc1ncc([N+](=O)[O-])n1CC(C)O` (stereo not given), “inactive”. Still for that read-out and setting: to `c1cncc(CNc2ncnc3ccc(-c4ccoc4)cc23)c1` belongs 0.0251 µM (active); to `COc1ccc2ccccc2c1/C=C\C(=O)c1ccccc1`, 0.316 µM (active). On the same count and under the same terms, for `CCOc1ccc2nc(SCc3ccccc3C#N)sc2c1` the value was 1.26 µM (active); for `CCCC(=O)Nc1ccc(C(=O)NNC(=S)NC(=O)c2cccs2)cc1`, “inactive”; for `COc1cc(CC(=O)O)c(C(C)=O)cc1OC`, “inactive”. `Cn1c(=O)n(-c2ccc(Cl)cc2)c(=O)c2c3c(sc21)COC(C)(C)C3`: the AC50 was 20 µM (active). Still for that read-out and setting: for `CCn1c(=O)cc(OCC(=O)Nc2cccnc2)c2ccccc21` the value was “inactive”. Still for that read-out and setting: to `CCC(CC)c1nnc(NC(=O)c2cccc(S(=O)(=O)N3CCc4ccccc43)c2)s1` belongs 7.94 µM (active). Same read-out and setting: for `COc1ccc(CNc2ncnc3ccc(-c4cccc(C#N)c4)cc23)c(OC)c1` the value was “inactive”.

As for `O=C(c1cccc(F)c1)N1CCC2(CC1)CCN(c1ccc(-c3ccccc3)cc1)CC2`, the AC50 entry is “inactive”. Still for that read-out and setting: for `O=C(NCCc1c[nH]c2ccccc12)[C@H]1C[C@@H]1[C@H](NP(=O)(c1ccccc1)c1ccccc1)c1ccccc1` the value was 1.26 µM (active); for `COCCNc1ncnc2ccc(-c3cccc(NS(C)(=O)=O)c3)cc12`, “inactive”. Same read-out and setting: to `COC(=O)c1ccc(N2CCN(CC(=O)c3ccc(-c4ccccc4)cc3)CC2)c([N+](=O)[O-])c1` belongs 5.01 µM (active); to `O=C(O)c1ccc(CSc2nc3ccccc3o2)cc1`, 35.5 µM (active). On to `CSc1nc(NC2CCCC2)c([N+](=O)[O-])c(NC2CCCC2)n1`, for which the AC50 was 5.01 µM (active).

For `COc1ccc(/C=N\NC(=O)C2C(=O)NCC2c2ccccc2)cc1O` (stereo not given), the AC50 result is “inactive”. Same read-out and setting: to `CCOCCCNC(=O)CCS(=O)(=O)Cc1ccc(C)cc1` belongs “inactive”. Same read-out and setting: to `Brc1ccc(-c2nnc(-c3cccc(Br)c3)o2)cc1` belongs “inactive”; to `NC(=O)c1nn(-c2ccccc2)c(=O)cc1O`, “inactive”. Still for that read-out and setting: for `O=c1cnc2cnc(Oc3cccc(Cl)c3)nc2n1Cc1ccc(F)cc1` the value was 20 µM (active). Consider `Cc1cc(C)n(Cc2ccc(NC(=O)c3ccc(COc4ccccc4Br)cc3)cc2)n1`, for which the AC50 was 3.98 µM (active). Still for that read-out and setting: for `COc1cc([C@@H](O)CO)ccc1OS(=O)(=O)O` the value was “inactive”; for `CC1CCN(c2ccc(S(=O)(=O)Nc3cc(C(=O)O)cc(C(=O)O)c3)cc2[N+](=O)[O-])CC1`, 3.16 µM (active). The same measure, in the same setting: for `CCCCOc1ccc(C(=O)N/C(=C\c2cccc([N+](=O)[O-])c2)C(=O)OCCC)cc1` the value was “inactive”.

Consider `O=C(Nc1ccccc1)N1CCSc2cc(Cl)ccc21`, for which the AC50 was 0.794 µM (active). Same read-out and setting: to `CCNC(=S)NNC(=O)Cc1ccccc1` belongs “inactive”; to `O=C(NCCCn1ccnc1)Nc1ccc(Cl)cc1`, 0.0562 µM (active); to `CCCC(=O)Nc1nnc(CCN2CCCCC2)s1`, “inactive”. Still for that read-out and setting: to `c1ccc(CNc2ncnc3ccc(-c4ccc5c(c4)OCO5)cc23)cc1` belongs 3.16 µM (active). As to `Nc1nc(N)nc(CCCc2nc(N)nc(N)n2)n1`, the activity, negative = inhibition is 103% [at 11.4 µM] (inactive). Regarding `COCCn1c(=O)c(-c2ccc(F)cc2)nc2cncnc21`, the AC50 entry is “inactive”. For the compound `O=S(=O)(c1ccccc1)N1CCC2(CCN(Cc3ccncc3)CC2)CC1`, the AC50 entry is “inactive”. Same read-out and setting: for `CN(C)CC[C@H](c1ccc(Br)cc1)c1ccccn1` the value was “inactive”.

`N#Cc1c(-c2ccccc2)nc2n(c1=O)CCS2`: the AC50 was 15.8 µM (active). Regarding `N/N=C1/CC(=O)NC(=O)N1`, the activity, negative = inhibition is -9.46% [at 11.4 µM] (inactive). Consider `CC(=O)N[C@H](Cc1ccc(O)cc1)C(=O)O`, for which the activity, negative = inhibition was -9.65% [at 11.4 µM] (inactive).

Consider `NC(N)=NC(N)=Nc1cccc(Cl)c1`, for which the AC50 result is “inactive”. On the same count and under the same terms, for `COc1ccc(CNC(=O)C(c2ccc(C)cc2)N(Cc2cccs2)C(=O)c2ccc3c(c2)OCCO3)cc1` (stereo not given) the value was 2.82 µM (active); for `COc1ccc(N(C(=O)COc2ccccc2OC)S(=O)(=O)c2ccc(C)cc2)cc1`, 5.01 µM (active); for `COc1cccc(-c2nccc(NCc3ccccc3)n2)c1`, 7.94 µM (active). On the same count and under the same terms, to `COc1ccc(NC(=O)CSc2nnc(C3CC3)n2N)cc1` belongs “inactive”.

On to `Fc1ccc(Nc2ncncc2-c2ccoc2)cc1`, for which the AC50 result is “inactive”. Still for that read-out and setting: to `O=C(CCN1CCN(c2ccccc2F)CC1)Nc1ccccc1F` belongs 4.47 µM (active).

Consider `CCCN(CCC)S(=O)(=O)c1ccc(C(=O)O)cc1`, for which the AC50 result was “inactive”. With `Nc1cc(-c2ccncc2)c[nH]c1=O`, the AC50 is 5.01 µM (active). For the compound `COc1ccc(CNc2ncnc3ccc(-c4ccoc4)cc23)c(OC)c1`, the AC50 was 7.94 µM (active). As for `CC1(C)[C@@H]2CC[C@]1(CC(=O)O)[C@H](Cl)C2`, the activity, negative = inhibition is 3.64% [at 11.4 µM] (inactive).

For `Cc1ccc(-n2c(C)nnc2SCC(=O)N2CCc3ccccc3C2)cc1C`, the AC50 is 22.4 µM (active).

For the compound `O=C(c1ccncc1)N1CCC2(CC1)CN(c1ncccn1)C2`, the AC50 entry is “inactive”. Same read-out and setting: for `O=c1c(-c2ccccc2)nc2cnc(N3CCOCC3)nc2n1C[C@H]1CCCO1` the value was “inactive”.
